Some test systems named below: RPMI-8226 leukemia; OVCAR-8 ovarian; OVCAR-5 ovarian; OVCAR-4 ovarian; SK-OV-3 ovarian; IGROV1 ovarian; OVCAR-3 ovarian; HS 578T breast; NCI/ADR-RES ovarian; T-47D breast.
Holding throughout (assay): NCI-60 one-dose screen, 48 h (100 = growth as untreated, 0 = no growth, -100 = all killed)
What all share (conditions): 10 µM

This is part of a sample that, as a whole, favours compounds with a hit. Of some 83,000 tested, about 20% had one in any assay.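 Note: values are percent growth. 100 is the growth of untreated cells, values between 100 and 0 indicate rising inhibition; between -100 and 0 indicates cell death.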 Values without a mark were called inactive. Activity calls are given as the source filed them. How the source made its calls: active means growth percent below 10; inactive means the rest.

As for `N#CSCC1CC(O)(c2ccccc2)CC(c2ccc(Cl)cc2)O1` (stereo not given), the growth in the test on RPMI-8226 leukemia was 18.1%; in the test with OVCAR-8 ovarian, 66.7%; in the test on OVCAR-5 ovarian, 101%; in the test with OVCAR-4 ovarian, 40%; in the test with SK-OV-3 ovarian, 102%; with IGROV1 ovarian, -25.7% (active). For the same molecule, the growth in the test with OVCAR-3 ovarian is -36% (active); in the test on HS 578T breast it was 21%; in the test with NCI/ADR-RES ovarian, 47.2%; in the test on T-47D breast, 27.4%.
Regarding `CS(=O)(=O)Nc1ccc(Nc2c3ccccc3nc3cc([N+](=O)[O-])ccc23)cc1`, the growth was 0.427% (active) in the test on RPMI-8226 leukemia; 16.6% in the test on OVCAR-8 ovarian; 67.7% with OVCAR-5 ovarian; 46.8% in the test on OVCAR-4 ovarian; 53.3% in the test on SK-OV-3 ovarian; 10.5% in the test on IGROV1 ovarian. Also, the growth in the test with OVCAR-3 ovarian was -1.65% (active); with HS 578T breast, 60.3%; in the test with NCI/ADR-RES ovarian, 87%; with T-47D breast, -11% (active).
Consider `CC(C)=CCc1cc(O)cc2c1OC(C=C(C)C)C1=C2C(=O)C2=C(C1=O)S(=O)(=O)CCN2` (stereo not given), for which the growth with RPMI-8226 leukemia was 51.4%; in the test on OVCAR-8 ovarian it was 10.8%; in the test on OVCAR-5 ovarian, 152%; in the test on OVCAR-4 ovarian, 5.54% (active); with SK-OV-3 ovarian, 84.7%; in the test on IGROV1 ovarian, -0.954% (active). Also, the growth is 0.638% (active) in the test with OVCAR-3 ovarian, 70.3% with HS 578T breast, 91.7% with NCI/ADR-RES ovarian and -0.36% (active) with T-47D breast.
For `COc1ccc(NC(=O)Cc2nc3nc4sc(C)c(C)c4c(=O)n3[nH]2)cc1`, the growth in the test with RPMI-8226 leukemia was 90.5%; with OVCAR-8 ovarian, 101%; in the test with OVCAR-5 ovarian, 108%; with OVCAR-4 ovarian it was 113%; in the test with SK-OV-3 ovarian, 104%; with IGROV1 ovarian, 101%. The growth in the test with OVCAR-3 ovarian was 115%; in the test with HS 578T breast, 107%; in the test on NCI/ADR-RES ovarian, 103%; in the test on T-47D breast, 96.2%.
With `FC(F)(F)c1ccc(-c2cnc(Cl)nc2N2CCC3(CC2)OCCO3)cc1`, the growth with RPMI-8226 leukemia was 76.3%; in the test with OVCAR-8 ovarian, 95%; in the test with OVCAR-5 ovarian, 92.9%; with OVCAR-4 ovarian, 89.9%; in the test with SK-OV-3 ovarian it was 88.9%; in the test on IGROV1 ovarian, 83.6%. For the same molecule, the growth was 96% with OVCAR-3 ovarian, 105% in the test on HS 578T breast, 87.4% in the test with NCI/ADR-RES ovarian and 88.8% in the test on T-47D breast.
Consider `O=C1/C(=C\c2ccc(Br)cc2)CN(C(=O)c2ccccc2F)C/C1=C\c1ccc(Br)cc1`, for which the growth in the test on RPMI-8226 leukemia is -37.7% (active); with OVCAR-8 ovarian it was 1.47% (active); in the test with OVCAR-5 ovarian, 69.4%; in the test with OVCAR-4 ovarian, 18.2%; with SK-OV-3 ovarian, 27.2%; in the test with IGROV1 ovarian it was -31.4% (active). Moreover, the growth with OVCAR-3 ovarian was -52.6% (active); with HS 578T breast it was 24.1%; in the test on NCI/ADR-RES ovarian, 12.7%; in the test with T-47D breast it was 53.3%.
As to `CCN(CC)CCC(CNc1c(C)cnc2cc(Cl)ccc12)c1ccc(Cl)cc1` (stereo not given), the growth in the test with RPMI-8226 leukemia is 44%; in the test on OVCAR-8 ovarian, 61.8%; in the test on OVCAR-5 ovarian, 54.6%; in the test on OVCAR-4 ovarian, 56.6%; in the test on SK-OV-3 ovarian, 81.7%; in the test on IGROV1 ovarian, 46.4%. In addition, the growth with OVCAR-3 ovarian is 70.8%; in the test on HS 578T breast, 70.1%; with NCI/ADR-RES ovarian, 59%; in the test on T-47D breast, 59.6%.
Turning to `COc1cc(C(=O)N2CCN(c3ccccc3OC)CC2)c(N)cc1OCCCN1CCN(c2ccccc2OC)CC1`, the growth in the test with RPMI-8226 leukemia is 56.4%; with OVCAR-8 ovarian it was 101%; with OVCAR-5 ovarian it was 81.6%; in the test with OVCAR-4 ovarian, 77.7%; in the test on SK-OV-3 ovarian, 75.4%; in the test on IGROV1 ovarian, 77.6%. Besides, the growth in the test with OVCAR-3 ovarian is 77.7%; with HS 578T breast, 99%; with NCI/ADR-RES ovarian, 80.1%; in the test with T-47D breast, 50.9%.
On to `Cc1ccc2oc3nc(C)c(C(=O)NCc4ccccc4)cc3c(=O)c2c1`, for which the growth with RPMI-8226 leukemia was 86.1%; with OVCAR-8 ovarian, 92.5%; in the test with OVCAR-5 ovarian, 86.8%; with OVCAR-4 ovarian, 85.3%; with SK-OV-3 ovarian it was 116%; with IGROV1 ovarian, 103%. The growth is 99.7% with OVCAR-3 ovarian, 106% in the test on HS 578T breast, 63.4% in the test with NCI/ADR-RES ovarian and 63.5% with T-47D breast.
On to `CC(=O)N1N=C(c2ccc(Cl)cc2)CC1c1sc(Cl)nc1Cl` (stereo not given), for which the growth with RPMI-8226 leukemia was 87.5%; with OVCAR-8 ovarian it was 78%; with OVCAR-5 ovarian it was 96.9%; in the test with OVCAR-4 ovarian, 66.4%; with SK-OV-3 ovarian it was 83.2%; in the test on IGROV1 ovarian it was 59.1%. In addition, the growth is 75.6% with OVCAR-3 ovarian, 98.2% in the test on HS 578T breast, 80.7% with NCI/ADR-RES ovarian and 75.1% in the test with T-47D breast.
Regarding `COc1ccc(-c2nn(-c3cccc(NC(=O)c4ccc(Cl)c(Cl)c4)c3)cc2-c2ccncc2)cc1Cl`, the growth in the test with RPMI-8226 leukemia was 58%; in the test with OVCAR-8 ovarian, 75.5%; with OVCAR-5 ovarian, 92.4%; with OVCAR-4 ovarian, 93.3%; with SK-OV-3 ovarian, 82.2%; in the test with IGROV1 ovarian, 84.5%. In addition, the growth in the test on OVCAR-3 ovarian was 81.9%; in the test on HS 578T breast, 72.5%; with NCI/ADR-RES ovarian, 61.4%; with T-47D breast it was 62.8%.
For `Cc1cc(N(CCCNc2ccnc3cc(Cl)ccc23)Cc2cccs2)nc(Cl)n1`, the growth is -6.73% (active) in the test with RPMI-8226 leukemia; 44.7% with OVCAR-8 ovarian; 69.1% with OVCAR-5 ovarian; 31.8% in the test on OVCAR-4 ovarian; 42.4% in the test on SK-OV-3 ovarian; 50.8% with IGROV1 ovarian. For the same molecule, the growth with OVCAR-3 ovarian was 55.7%; with HS 578T breast, 65.4%; with NCI/ADR-RES ovarian it was 36.4%; with T-47D breast, 22.1%.

The values are drawn from PubChem BioAssay (NCI).
